The values below come from PubChem BioAssay (EPA / NIEHS).

Calls of active or inactive are those of the source. Rule for the calls: active = hit-call score of the fitted dose curve at least 0.9, where 1 is the maximum; inactive = score below 0.9.

Details in all cases: mRNA level, 48 h; actives raise or lower the signal
Read-out in assay [1]: Tumor necrosis factor receptor superfamily member 6 (Homo sapiens) (UniProt P25445)
Description: LTEA_HepaRG_FAS: Life Technologies and Expression Analysis (LTEA) Assay for Fas cell surface death receptor (FAS) using HepaRG (AID 2283447). The method, boiled down:
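FAS transcript level was measured by TaqMan qRT-PCR against three housekeeping genes after 48 h chemical exposure. Cells were HepaRG, 0.5% DMSO vehicle, with a top concentration of 100 uM and half-log dilutions over eight points, in duplicate.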

Read-out in assay [2]: Fatty acid synthase (Homo sapiens) (UniProt P49327)
As to the kind of experiment: LTEA_HepaRG_FASN: Life Technologies and Expression Analysis (LTEA) Assay for Fatty Acid Synthase (FASN) using HepaRG (AID 2283448). The method, boiled down: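 Transcript-level assay: HepaRG liver cells are treated for 48 h across an eight-point range topping at 100 uM, and FASN mRNA, normalized to three housekeeping genes, is compared with DMSO controls in both directions.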

Read-out in assay [3]: Cyclin Dependent Kinase Inhibitor 1A (CDKN1A), CDKN1A (gene 1026)
Description: LTEA_HepaRG_CDKN1A: Life Technologies and Expression Analysis (LTEA) Assay for Cyclin Dependent Kinase Inhibitor 1A (CDKN1A) using HepaRG (AID 2283450). In a few lines: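 Differentiated HepaRG cells in serum-free induction medium, exposed 48 h in duplicate to eight half-log concentrations up to 100 uM in 0.5% DMSO. mRNA measured by TaqMan qRT-PCR, normalized to ACTB, GAPDH, POLR2A; bidirectional fit versus DMSO.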

Read-out in assay [4]: Cyclin D1 (CCND1), CCND1 (gene 595)
As to the kind of experiment: LTEA_HepaRG_CCND1: Life Technologies and Expression Analysis (LTEA) Assay for Cyclin D1 (CCND1) using HepaRG (AID 2283451). The method, boiled down:
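Differentiated HepaRG cells exposed 48 h in serum-free induction medium to eight half-log concentrations from 100 uM top, 0.5% DMSO, duplicates. CCND1 mRNA measured by Fluidigm TaqMan qRT-PCR, normalised to ACTB, GAPDH, POLR2A; bidirectional fit.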

Read-out in assay [5]: catalase (CAT), CAT (gene 847)
As to the kind of experiment: LTEA_HepaRG_CAT: Life Technologies and Expression Analysis (LTEA) Assay for catalase (CAT) using HepaRG (AID 2283452). In a few lines:
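Expression of CAT was quantified by TaqMan qRT-PCR with ACTB/GAPDH/POLR2A normalization after 48 h chemical exposure of HepaRG. Eight-point half-log series, top 100 uM, in 0.5% DMSO; gain or loss fitted against vehicle.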

Read-out in assay [6]: flavin-containing dimethylaniline monooxygenases 3 (FMO3), FMO3 (gene 2328)
Description: LTEA_HepaRG_FMO3: Life Technologies and Expression Analysis (LTEA) Assay for flavin-containing dimethylaniline monooxygenases 3 (FMO3) using HepaRG (AID 2283453). The method, boiled down: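 HepaRG, 48 h exposure, 8-pt half-log series from 100 uM, 0.5% DMSO vehicle, duplicates; FMO3 transcript by Fluidigm TaqMan qRT-PCR, housekeeping-normalized; gain/loss fit vs DMSO.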

Read-out in assay [7]: Cytochrome P450 (CYP1A1), CYP1A1 (gene 1543)
As to the kind of experiment: LTEA_HepaRG_CYP1A1: Life Technologies and Expression Analysis (LTEA) Assay for Cytochrome P450 (CYP1A1) using HepaRG (AID 2283454). The method, boiled down: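 Differentiated human HepaRG cells, after 48 h plating, exposed in duplicate for 48 h in serum-free induction medium to 8 half-log concentrations up to 100 uM in 0.5% DMSO. CYP1A1 mRNA by qRT-PCR, normalized to ACTB/GAPDH/POLR2A; bidirectional fit versus DMSO.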

Read-out in assay [8]: Forkhead box O1 (FOXO1), FOXO1 (gene 2308)
Description: LTEA_HepaRG_FOXO1: Life Technologies and Expression Analysis (LTEA) Assay for Forkhead box O1 (FOXO1) using HepaRG (AID 2283456). In a few lines: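 Readout is FOXO1 transcript level by multiplexed qRT-PCR against three housekeeping genes, curve-fitted in both directions relative to 0.5% DMSO vehicle. Human HepaRG cultures received chemicals for 48 h, up to 100 uM in half-log steps.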

Read-out in assay [9]: growth arrest and DNA damage 45 (GADD45A), GADD45A (gene 1647)
Description: LTEA_HepaRG_GADD45A: Life Technologies and Expression Analysis (LTEA) Assay for growth arrest and DNA damage 45 (GADD45A) using HepaRG (AID 2283458). The method, boiled down:
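Human HepaRG liver cells are treated in duplicate for 48 h with chemicals in 0.5% DMSO, highest concentration 100 uM. Expression is read by qRT-PCR and analyzed in both directions against vehicle.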

Read-out in assay [10]: Forkhead box O3 (FOXO3), FOXO3 (gene 2309)
As to the kind of experiment: LTEA_HepaRG_FOXO3: Life Technologies and Expression Analysis (LTEA) Assay for Forkhead box O3 (FOXO3) using HepaRG (AID 2283459). The method, boiled down: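 HepaRG, 48 h post-dose; 8 conc., half-log from 100 uM, 0.5% DMSO, duplicates; serum-free induction medium. Readout: FOXO3 mRNA, TaqMan qRT-PCR, housekeeping-normalized. Bidirectional curve fit vs DMSO baseline.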

Read-out in assay [11]: ABC Transporter (ABCB1), ABCB1 (gene 5243)
As to the kind of experiment: LTEA_HepaRG_ABCB1: Life Technologies and Expression Analysis (LTEA) Assay for ABC Transporter (ABCB1) using HepaRG (AID 2283460). The method, boiled down: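 Expression of ABCB1 was quantified by qRT-PCR against three housekeeping genes after human HepaRG cultures received test chemicals for 48 hours. Concentrations spanned eight half-log steps topping at 100 uM in 0.5% DMSO; gain or loss of signal was fitted relative to vehicle.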

Read-out in assay [12]: growth arrest and DNA damage 45 (GADD45B), GADD45B (gene 4616)
Description: LTEA_HepaRG_GADD45B: Life Technologies and Expression Analysis (LTEA) Assay for growth arrest and DNA damage 45 (GADD45B) using HepaRG (AID 2283461). The method, boiled down:
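Differentiated human HepaRG cells in serum-free induction medium exposed 48 h in duplicate to eight concentrations, top 100 uM, half-log steps, 0.5% DMSO. GADD45B mRNA by TaqMan qRT-PCR, normalized to ACTB, GAPDH, POLR2A; bidirectional fit versus DMSO.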

Read-out in assay [13]: ABC Transporter (ABCC3), ABCC3 (gene 8714)
Description: LTEA_HepaRG_ABCC3: Life Technologies and Expression Analysis (LTEA) Assay for ABC Transporter (ABCC3) using HepaRG (AID 2283462). In a few lines: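 Differentiated human HepaRG cells exposed 48 h in serum-free induction medium, 0.5% DMSO vehicle, 8-point half-log series to 100 uM in duplicate. ABCC3 mRNA by qRT-PCR, normalised to ACTB, GAPDH, POLR2A; bidirectional fit vs DMSO.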

Read-out in assay [14]: ABC Transporter (ABCB11), ABCB11 (gene 8647)
As to the kind of experiment: LTEA_HepaRG_ABCB11: Life Technologies and Expression Analysis (LTEA) Assay for ABC Transporter (ABCB11) using HepaRG (AID 2283463). In a few lines: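 ABCB11 transcript levels are read by Fluidigm TaqMan qRT-PCR after 48 h chemical treatment of human HepaRG cells. Concentrations span 100 uM downward in half-log steps with 0.5% DMSO; gain or loss is fitted against DMSO controls.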

Read-out in assay [15]: Broad substrate specificity ATP-binding cassette transporter ABCG2 (Homo sapiens) (UniProt Q9UNQ0)
As to the kind of experiment: LTEA_HepaRG_ABCG2: Life Technologies and Expression Analysis (LTEA) Assay for ABC Transporter (ABCG2) using HepaRG (AID 2283465). The method, boiled down:
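Read-out is ABCG2 mRNA induction or loss quantified by qRT-PCR after 48 h chemical treatment of human HepaRG cells, normalized to three housekeeping genes. Concentrations reached 100 uM top in half-log steps; fitting was bidirectional against 0.5% DMSO.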

Read-out in assay [16]: CFLAR gene, CFLAR (gene 8837)
Description: LTEA_HepaRG_CFLAR: Life Technologies and Expression Analysis (LTEA) Assay for CFLAR gene using HepaRG (AID 2283455). In a few lines: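 HepaRG, 48 h exposure, 8-pt conc-response (100 uM top, half-log), 0.5% DMSO vehicle, duplicates. CFLAR expression by qRT-PCR; ACTB/GAPDH/POLR2A normalization; gain or loss fit vs DMSO baseline.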

Read-out in assay [17]: ABC Transporter (ABCC2), ABCC2 (gene 1244)
As to the kind of experiment: LTEA_HepaRG_ABCC2: Life Technologies and Expression Analysis (LTEA) Assay for ABC Transporter (ABCC2) using HepaRG (AID 2283464). In a few lines:
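Differentiated HepaRG cells in serum-free induction medium exposed 48 h to eight half-log concentrations up to 100 uM, 0.5% DMSO, in duplicate. ABCC2 mRNA measured by qRT-PCR (TaqMan, Fluidigm), normalized to ACTB, GAPDH and POLR2A. Fitted in both directions against DMSO.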

Read-out in assay [18]: Cyclin D2 (CCND2), CCND2 (gene 894)
As to the kind of experiment: LTEA_HepaRG_CCND2: Life Technologies and Expression Analysis (LTEA) Assay for Cyclin D2 (CCND2) using HepaRG (AID 2283449). In a few lines: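 Read-out is CCND2 mRNA level measured by qRT-PCR in human HepaRG liver cells and normalised to three housekeeping genes. Chemicals were applied for 48 h at up to 100 uM, with gain or loss fitted relative to 0.5% DMSO.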

Chain of Fatty acid synthase (Homo sapiens) (P49327 whole entry, looked up): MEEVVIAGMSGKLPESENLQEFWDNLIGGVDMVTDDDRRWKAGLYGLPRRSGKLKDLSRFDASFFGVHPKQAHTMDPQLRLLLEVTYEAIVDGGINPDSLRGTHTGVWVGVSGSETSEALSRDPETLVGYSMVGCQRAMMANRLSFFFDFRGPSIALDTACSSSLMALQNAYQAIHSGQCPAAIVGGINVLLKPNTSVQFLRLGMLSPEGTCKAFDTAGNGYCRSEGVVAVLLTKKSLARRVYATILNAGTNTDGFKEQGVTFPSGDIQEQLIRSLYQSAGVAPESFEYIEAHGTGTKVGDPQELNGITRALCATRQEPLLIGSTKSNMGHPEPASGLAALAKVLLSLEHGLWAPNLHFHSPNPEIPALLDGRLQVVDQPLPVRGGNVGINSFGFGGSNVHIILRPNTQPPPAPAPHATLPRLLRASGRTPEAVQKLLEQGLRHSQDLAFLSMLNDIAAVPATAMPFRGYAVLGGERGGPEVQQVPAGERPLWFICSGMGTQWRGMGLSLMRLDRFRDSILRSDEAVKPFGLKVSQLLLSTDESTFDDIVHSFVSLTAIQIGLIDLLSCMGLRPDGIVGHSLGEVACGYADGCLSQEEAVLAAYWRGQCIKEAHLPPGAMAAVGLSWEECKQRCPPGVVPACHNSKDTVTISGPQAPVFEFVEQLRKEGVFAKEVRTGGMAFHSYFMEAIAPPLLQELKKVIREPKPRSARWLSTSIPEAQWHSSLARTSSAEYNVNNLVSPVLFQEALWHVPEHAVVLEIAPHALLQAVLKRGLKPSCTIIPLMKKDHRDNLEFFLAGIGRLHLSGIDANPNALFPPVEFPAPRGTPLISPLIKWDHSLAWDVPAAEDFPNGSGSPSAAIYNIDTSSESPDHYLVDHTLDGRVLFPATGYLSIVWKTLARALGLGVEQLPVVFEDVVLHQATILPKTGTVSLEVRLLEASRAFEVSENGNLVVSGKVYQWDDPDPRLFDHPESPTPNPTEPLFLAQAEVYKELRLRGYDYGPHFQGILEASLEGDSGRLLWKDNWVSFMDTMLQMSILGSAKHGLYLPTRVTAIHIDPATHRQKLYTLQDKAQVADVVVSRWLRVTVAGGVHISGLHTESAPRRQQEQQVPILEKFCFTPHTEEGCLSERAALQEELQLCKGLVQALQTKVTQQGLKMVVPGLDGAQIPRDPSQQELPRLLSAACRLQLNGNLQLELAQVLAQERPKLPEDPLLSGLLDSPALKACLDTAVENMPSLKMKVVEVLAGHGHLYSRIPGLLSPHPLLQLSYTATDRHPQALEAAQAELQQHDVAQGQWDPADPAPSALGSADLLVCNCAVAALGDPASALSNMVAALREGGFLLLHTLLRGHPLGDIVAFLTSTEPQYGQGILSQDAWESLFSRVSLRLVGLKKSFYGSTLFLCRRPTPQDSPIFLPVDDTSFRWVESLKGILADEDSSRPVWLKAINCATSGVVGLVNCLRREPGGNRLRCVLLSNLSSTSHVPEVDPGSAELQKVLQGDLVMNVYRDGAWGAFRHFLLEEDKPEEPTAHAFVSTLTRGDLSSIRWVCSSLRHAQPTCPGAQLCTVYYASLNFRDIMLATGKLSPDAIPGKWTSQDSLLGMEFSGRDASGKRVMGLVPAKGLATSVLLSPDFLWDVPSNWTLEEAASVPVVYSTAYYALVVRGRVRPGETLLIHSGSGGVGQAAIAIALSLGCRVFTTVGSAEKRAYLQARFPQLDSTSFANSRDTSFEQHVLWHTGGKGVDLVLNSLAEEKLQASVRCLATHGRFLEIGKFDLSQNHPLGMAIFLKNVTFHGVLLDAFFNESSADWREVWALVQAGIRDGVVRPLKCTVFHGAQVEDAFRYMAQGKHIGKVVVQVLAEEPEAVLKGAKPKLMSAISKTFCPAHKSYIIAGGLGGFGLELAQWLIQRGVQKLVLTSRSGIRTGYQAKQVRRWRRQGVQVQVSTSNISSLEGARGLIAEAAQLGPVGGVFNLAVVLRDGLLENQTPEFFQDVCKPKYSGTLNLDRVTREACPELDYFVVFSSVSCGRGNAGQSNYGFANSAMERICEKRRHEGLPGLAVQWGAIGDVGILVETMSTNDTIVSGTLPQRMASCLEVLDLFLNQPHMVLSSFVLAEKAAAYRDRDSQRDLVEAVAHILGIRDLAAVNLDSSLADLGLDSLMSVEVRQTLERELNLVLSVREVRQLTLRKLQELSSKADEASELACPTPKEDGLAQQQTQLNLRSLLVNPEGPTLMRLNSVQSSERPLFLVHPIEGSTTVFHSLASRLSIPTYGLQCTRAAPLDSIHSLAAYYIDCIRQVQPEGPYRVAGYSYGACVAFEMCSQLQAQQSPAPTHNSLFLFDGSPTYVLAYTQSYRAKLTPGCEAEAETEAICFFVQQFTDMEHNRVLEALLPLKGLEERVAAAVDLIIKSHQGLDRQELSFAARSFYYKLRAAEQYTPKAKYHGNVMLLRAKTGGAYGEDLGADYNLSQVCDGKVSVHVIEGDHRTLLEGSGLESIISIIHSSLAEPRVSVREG
Chain of Broad substrate specificity ATP-binding cassette transporter ABCG2 (Homo sapiens) (Q9UNQ0 whole entry, looked up): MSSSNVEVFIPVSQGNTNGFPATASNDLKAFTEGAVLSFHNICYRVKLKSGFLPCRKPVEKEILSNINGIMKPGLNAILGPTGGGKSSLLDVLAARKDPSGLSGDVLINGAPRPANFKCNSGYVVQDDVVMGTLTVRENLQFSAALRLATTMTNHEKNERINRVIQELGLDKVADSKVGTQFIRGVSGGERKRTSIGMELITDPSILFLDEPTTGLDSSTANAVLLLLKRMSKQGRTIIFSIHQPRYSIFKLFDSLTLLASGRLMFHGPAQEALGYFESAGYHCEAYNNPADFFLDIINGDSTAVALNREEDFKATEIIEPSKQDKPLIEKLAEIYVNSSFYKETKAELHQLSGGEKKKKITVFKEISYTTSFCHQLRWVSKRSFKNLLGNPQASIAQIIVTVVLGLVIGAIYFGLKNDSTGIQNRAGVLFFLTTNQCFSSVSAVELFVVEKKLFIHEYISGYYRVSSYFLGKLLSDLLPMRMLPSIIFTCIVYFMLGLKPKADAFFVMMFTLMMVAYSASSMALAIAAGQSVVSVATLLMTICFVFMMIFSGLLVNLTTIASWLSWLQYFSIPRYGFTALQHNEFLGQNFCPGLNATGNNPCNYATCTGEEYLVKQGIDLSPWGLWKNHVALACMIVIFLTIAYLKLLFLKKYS

Consider `O=C(O)Cc1ccccc1Nc1c(Cl)cccc1Cl`, for which the result in [1], in assay [2], in [3], in assay [4], in assay [5] and in assay [6] was inactive. In addition, the compound was called inactive in assay [8], in assay [9], in assay [10], in assay [12], in [13] and in [14]. In addition, in assay [15], the call was inactive. Moreover, the results for the AC50 in assay [7] and in [11] were 76.4 µM (active) and 6.67 µM (active), respectively.

Turning to `C[C@]12C=CC(=O)C=C1CC[C@@H]1[C@@H]2C(=O)C[C@@]2(C)[C@H]1CC[C@]2(O)C(=O)CO`, the outcome in assay [1], in [2], in assay [5], in assay [6], in assay [16] and in assay [8] was inactive. The compound was called inactive in assay [9], in assay [10], in assay [12], in assay [13], in assay [14] and in assay [15]. Further, the AC50 in assay [11] and in assay [17] was 50 µM (active) in each case.

For the compound `Cc1cccc(C)c1O`, the outcome in [1], in assay [2], in assay [18], in [3], in assay [5] and in assay [6] was inactive. The compound was classed as inactive in [16], in [8], in [9], in assay [11], in assay [12] and in assay [13]. For the same compound, the result in [14], in [17] and in [15] was inactive. Moreover, the concentration at half-maximal activity (AC50) (commonly the concentration at which the activity in the assay is half-maximal) in [7] was 50 µM (active).

Take `CC1=C(/C=C/C(C)=C/C=C/C(C)=C/CO)C(C)(C)CCC1`: the result in assay [1], in assay [2], in [18], in assay [3], in assay [5] and in assay [6] was inactive. Further, the result in [8], in assay [9], in [10], in assay [12] and in assay [13] was inactive. For the same compound, the concentration at half-maximal activity (AC50) was 64.1 µM (active) in assay [7], 52.2 µM (active) in assay [11], 52.2 µM (active) in [17] and 52.2 µM (active) in assay [15].

Regarding `CCCCCCCCCCO`, the result in assay [1], in assay [2], in assay [18], in [3], in assay [5] and in [6] was inactive. Moreover, the compound was classed as inactive in assay [7], in assay [16], in assay [8], in assay [9], in assay [11] and in [12]. Further, the outcome in assay [13], in assay [14], in assay [17] and in assay [15] was inactive.

For `CCCCc1ccc2c(n1)[C@@H](c1ccc(OC)cc1C[C@H](C)C(=O)O)[C@H](C(=O)O)[C@H]2c1ccc2c(c1)OCO2`, the result in assay [1], in assay [2], in assay [18], in assay [3], in [5] and in assay [6] was inactive. Further, the outcome in assay [8], in assay [9], in assay [10], in assay [11], in assay [12] and in assay [13] was inactive. Besides, the outcome in assay [15] was inactive. In addition, the concentration at half-maximal activity (AC50) in assay [7] was 71.7 µM (active).
